Assay outcomes deposited in PubChem by several laboratories.
An excerpt weighted towards active compounds, which were near 3.3% of everything screened.
Mcl1 Noxa PPI: Mcl-1/Noxa interaction inhibition; 220,000 tested, 1.5% active; Q07820; inhibition, % at 21.7 µM; TR-FRET Mcl-1/Noxa peptide binding, 2 h;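 active = compounds that cut the protein-peptide binding signal by more than 50% relative to plate controls in a single-dose test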;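 note: His-tagged Mcl-1 with rhodamine Noxa BH3 peptide and terbium anti-His antibody; 0% = Mcl-1 plus Noxa peptide wells and 100% = peptide-only wells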
Mcl-1 Bim block: inhibitors of Bim-Mcl-1 interaction, human; Q07820; Bead-based flow cytometry, Bim peptide-Mcl-1 binding; inhibition, % at 10 µM; 190,000 tested, 0.1% active; AID 1009; in the data active = inhibition above about 40%;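 note: 0% = no compound tracer wells and 100% = peptide blocker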
p47phox inh: blocks human p47phox regulatory protein of NADPH oxidases. P14598. p47phox/p22phox peptide binding, fluorescence polarization, 2 h. inhibition, % at 24.7 µM. 220,000 tested, 0.53% active. AID 1274;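 note: 0% = p47phox with labelled peptide and 100% = labelled peptide alone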
14-3-3 Bad inh: disrupts binding of bovine 14-3-3 zeta to phospho-Bad peptide; AID 781; 220,000 tested, 0.71% active; TR-FRET 14-3-3zeta/Dy647-pBad peptide displacement, 1 h; inhibition, % at 21.7 µM; P63103;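 active = inhibition above about 70%, limit read from the data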;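 note: 0% = full 14-3-3 plus peptide FRET controls and 100% = background without 14-3-3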
Mcl1 Bid PPI: Mcl-1/Bid interaction inhibition; TR-FRET Mcl-1/Bid-Dy647 peptide binding, 1536-well; 220,000 tested, 0.97% active; AID 1021; inhibition, % at 21.7 µM;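 active = compounds that cut the binding signal by more than half at the single screening dose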;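 note: His-tagged Mcl-1 with europium anti-His antibody binding Bid BH3 peptide; 0% = Mcl-1 plus peptide wells and 100% = peptide-only wells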
eIF4E-4G inh: blocks eIF4E binding to eIF4G; P63073+Q04637; TR-FRET eIF4E-eIF4GI(517-606) binding, 2 h; inhibition, % at 21.7 µM; 220,000 tested, 0.37% active; AID 782;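 note: 0% = full FRET control wells and 100% = background wells lacking eIF4GI fragment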
Numbers without * were called inactive; x = no result given; [ ] = remark or other dose.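 Rule for the calls, unless noted: active = inhibition above about 30% (limit read from the data); inactive = the rest.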

SMILES	Mcl1 Noxa PPI	Mcl-1 Bim block	p47phox inh	14-3-3 Bad inh	Mcl1 Bid PPI	eIF4E-4G inh
Cc1nn(-c2ccccc2)c2c1C(c1ccncc1)C(C#N)=C(N)O2 (centres undefined)	16	0	-4	8	-32	4
Clc1ccc(N=c2ssnc2Cl)nc1	-58	3	-8	11	-12	9
Cc1ccc(NC(=O)CN2C(=O)S/C(=C/c3ccc(-c4cc(C(=O)O)ccc4C)o3)C2=O)cc1C	84*	4	-44	76*[fluorescence artefact?]	94*	40*
O=C(NC(=S)Nc1cc(C(F)(F)F)ccc1N1CCOCC1)c1sc2ccccc2c1Cl	-10	-3	-4	-5	-29	3
Cn1c(=S)c2[nH]c(SCCN3CCCC3)nc2n(C)c1=O	2	x	44*	3	-165	1
CC1CCc2cc(F)ccc2N1C(=O)C12CCC(C)(C(=O)O1)C2(C)C (centres undefined)	2	0	-9	92*	0	2
COc1ccc(-c2nnc(SCc3c(C)noc3C)o2)cc1	-3	2	-9	-15	-7	-3
Cc1cc(S(=O)(=O)n2cnc3cc([N+](=O)[O-])ccc32)ccc1Cl	34	-4	-5	2	-8	11
CSc1ncc(Cl)c(C(=O)Nc2sc3c(c2C(=O)NCc2ccco2)CCCC3)n1	-2	0	-13	5	0	3
O=[N+]([O-])c1cccc(N=Cc2sc3ccccc3c2O)c1	59*	0	21	84*	38	21
c1ccc2c(-c3cn4ccccc4n3)c[nH]c2c1	11	0	-11	-12	-31	0
Cc1ccc(OCC(=O)NC(=S)Nc2cccc(NC(=O)c3ccccc3)c2)cc1	13	-2	-9	-5	-21	-2
CCC(=O)OC1(C#CCOc2ccc(OC)cc2)CCN(C)CC1	10	4	-3	33	53*	16
COc1ccc(NS(=O)(=O)c2cccc(NC(=O)CCC(=O)c3ccc(Cl)cc3)c2)cc1	-8	-1	-13	1	96*	3
CCOc1ccc(Oc2nc(NCC(C)C)nc(N(C)C)n2)nn1	2	0	-13	-3	-2	6
Cc1ccc(-c2nn(-c3ccccc3)cc2/C=C2\SC(=S)N(CC(=O)O)C2=O)cc1	88*	x	-32	11	36	10
CSc1nc2cc(C)nn2c(-c2ccccc2)c1C#N	-10	x	6	94*	-7	-2
C/C(=N\NC(=O)c1ccc2c(c1)OCO2)c1ccc(O)cc1	6	x	0	-1	-15	-8
COC(=O)c1sc(-c2ccc(C(C)(C)C)cc2)cc1NC(=O)CCC(=O)O	27	x	33*	10	19	7
Cc1ccc(C(=O)N2CCCC2)cc1S(=O)(=O)Nc1cccc(C)c1C	-8	1	-12	-11	-21	-2
CC(=O)Nc1sc(C)c(C)c1C(=O)OC(C)C	-13	-3	-7	2	-54	0
O=C1OC(c2cccs2)=N/C1=C\c1ccc(-c2ccccc2Cl)o1	16	0	81*	-1	-42	0
CCOc1cc(S(=O)(=O)Nc2ccc(Cl)cn2)ccc1F	15	0	-10	-10	2	-6
CCN(CC)S(=O)(=O)c1cccc(-n2c(O)c(C=Nc3ccccc3C(=O)O)c3ccccc3c2=O)c1	18	x	-12	4	-2	-3
Fc1ccc(C2=Nc3cccc4cccc(c34)N2)cc1	19	24	1	-5	-43	6
SMILES	Mcl1 Noxa PPI	Mcl-1 Bim block	p47phox inh	14-3-3 Bad inh	Mcl1 Bid PPI	eIF4E-4G inh
O=C(Nc1ccc(S(=O)(=O)NCc2ccco2)cc1)C1CCCCC1	2	1	1	8	-39	3
COc1ccccc1NC(=O)c1sc2ncn(Cc3ccc(C)cc3)c(=O)c2c1C	14	-3	-36	34	74*	-43
COc1ccc(OCc2nc(N)nc(Nc3ccccc3OC)n2)cc1	-6	0	99*	6	-23	3
C/C=C(\C)CN1CCN(c2cccc(C)c2C)CC1	-1	0	-15	37	5	3
O=C(Oc1ccccc1)c1cccc2cccnc12	-25	-1	99*	14	-27	5
Cc1cc(C)nc(NC(=S)Nc2cccc(Cl)c2Cl)c1	-10	2	-13	-4	-32	-3
